Common to all, as to settings: mRNA level, 48 h; actives raise or lower the signal
Read-out in assay [1]: NAD(P)H dehydrogenase [quinone] 1 (NQO1), NQO1 (gene 1728)
The experiment in a line: LTEA_HepaRG_NQO1: Life Technologies and Expression Analysis (LTEA) Assay for NAD(P)H dehydrogenase [quinone] 1 (NQO1) using HepaRG (AID 2283526). In short, it runs like this: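 Human HepaRG hepatic cells received chemicals for 48 h in serum-free induction medium with 0.5% DMSO, up to 100 uM. Expression was assessed by TaqMan qRT-PCR against housekeeping controls and fitted bidirectionally against DMSO.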

Read-out in assay [2]: Nuclear factor erythroid 2-related factor 2 (Homo sapiens) (UniProt Q16236)
The experiment in a line: LTEA_HepaRG_NFE2L2: Life Technologies and Expression Analysis (LTEA) Assay for Nuclear factor erythroid 2-related factor 2 (NFE2L2) Transcription Factor using HepaRG (AID 2283527). In short, it runs like this: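 Transcript level of NFE2L2 is the read-out, measured by microfluidic TaqMan qRT-PCR and normalized to three housekeeping genes. Human HepaRG cultures received test chemical for 48 h at up to 100 uM in half-log steps. Gain or loss of signal is fitted relative to 0.5% DMSO.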

Read-out in assay [3]: succinate dehydrogenase complex iron sulfur subunit B (SDHB), SDHB (gene 6390)
The experiment in a line: LTEA_HepaRG_SDHB: Life Technologies and Expression Analysis (LTEA) Assay for succinate dehydrogenase complex iron sulfur subunit B (SDHB) using HepaRG (AID 2283528). In short, it runs like this:
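SDHB transcript level read by TaqMan qRT-PCR, housekeeping-normalised (ACTB, GAPDH, POLR2A), after 48 h chemical treatment of plated HepaRG cells; eight concentrations top 100 uM, half-log steps, 0.5% DMSO, duplicates; fitted both directions against DMSO.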

Read-out in assay [4]: Signal transducer and activator of transcription 3 (Homo sapiens) (UniProt P40763)
The experiment in a line: LTEA_HepaRG_STAT3: Life Technologies and Expression Analysis (LTEA) Assay for Signal transducer and activator of transcription (STAT3) using HepaRG (AID 2283529). In short, it runs like this: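 Read-out is STAT3 mRNA level by qRT-PCR, normalized to three housekeeping genes, in human HepaRG liver cells treated for 48 h. Concentrations ran from 100 uM downward in half-log steps; curves were fitted for gain or loss relative to 0.5% DMSO.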

Read-out in assay [5]: solute carrier (SLCO1B1), SLCO1B1 (gene 10599)
The experiment in a line: LTEA_HepaRG_SLCO1B1: Life Technologies and Expression Analysis (LTEA) Assay for solute carrier (SLCO1B1) using HepaRG (AID 2283530). In short, it runs like this:
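Differentiated human HepaRG cells, plated 48 h, switched to serum-free induction medium and exposed in duplicate for 48 h to 8 half-log concentrations (top 100 uM) in 0.5% DMSO. SLCO1B1 mRNA by TaqMan qRT-PCR, normalized to ACTB/GAPDH/POLR2A.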

Read-out in assay [6]: Transforming Growth Factor (TGFA), TGFA (gene 7039)
The experiment in a line: LTEA_HepaRG_TGFA: Life Technologies and Expression Analysis (LTEA) Assay for Transforming Growth Factor (TGFA) using HepaRG (AID 2283532). In short, it runs like this: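 HepaRG (human liver line), 48 h exposure, 8 conc. half-log down from 100 uM, 0.5% DMSO vehicle, duplicates; serum-free induction medium. TGFA mRNA by TaqMan qRT-PCR, ACTB/GAPDH/POLR2A normalization; gain/loss fit vs DMSO.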

Read-out in assay [7]: Transforming Growth Factor (TGFB1), TGFB1 (gene 7040)
Nature of the assay: LTEA_HepaRG_TGFB1: Life Technologies and Expression Analysis (LTEA) Assay for Transforming Growth Factor (TGFB1) Transporter using HepaRG (AID 2283533). In short, it runs like this:
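Differentiated human HepaRG cells in serum-free induction medium were exposed in duplicate for 48 h to eight concentrations (top 100 uM, half-log steps, 0.5% DMSO). TGFB1 mRNA was quantified by qRT-PCR, normalized to ACTB, GAPDH, POLR2A, and fitted bidirectionally against DMSO.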

Read-out in another assay: TIMP1, TIMP1 (gene 7076)
The experiment in a line: LTEA_HepaRG_TIMP1: Life Technologies and Expression Analysis (LTEA) Assay for TIMP1 using HepaRG (AID 2283534).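 As to outcome: TaqMan qRT-PCR signal normalized to ACTB GAPDH and POLR2A housekeeping genes.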 In short, it runs like this:
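Differentiated human HepaRG cells in serum-free induction medium were exposed 48 h to chemicals (8 half-log concentrations, top 100 uM, 0.5% DMSO). TIMP1 mRNA was quantified by TaqMan qRT-PCR, normalized to ACTB/GAPDH/POLR2A; bidirectional fit versus DMSO.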

Read-out in assay [8]: Tumor necrosis factor receptor 1 (TNFRSF1A), TNFRSF1A (gene 7132)
The experiment in a line: LTEA_HepaRG_TNFRSF1A: Life Technologies and Expression Analysis (LTEA) Assay for Tumor necrosis factor receptor 1 (TNFRSF1A) using HepaRG (AID 2283535). In short, it runs like this: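 Differentiated human HepaRG cells were exposed in duplicate for 48 h in serum-free induction medium to eight concentrations (top 100 uM, half-log steps, 0.5% DMSO). TNFRSF1A mRNA was quantified by qRT-PCR, normalized to ACTB, GAPDH and POLR2A, then fitted bidirectionally against DMSO.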

The structures appear in SMILES notation. Active and inactive are the calls of the source. The calls were made as follows: active = hit-call score of the fitted dose curve at least 0.9, where 1 is the maximum; inactive = score below 0.9.

Nuclear factor erythroid 2-related factor 2 (Homo sapiens), sequence (Q16236 whole entry, looked up): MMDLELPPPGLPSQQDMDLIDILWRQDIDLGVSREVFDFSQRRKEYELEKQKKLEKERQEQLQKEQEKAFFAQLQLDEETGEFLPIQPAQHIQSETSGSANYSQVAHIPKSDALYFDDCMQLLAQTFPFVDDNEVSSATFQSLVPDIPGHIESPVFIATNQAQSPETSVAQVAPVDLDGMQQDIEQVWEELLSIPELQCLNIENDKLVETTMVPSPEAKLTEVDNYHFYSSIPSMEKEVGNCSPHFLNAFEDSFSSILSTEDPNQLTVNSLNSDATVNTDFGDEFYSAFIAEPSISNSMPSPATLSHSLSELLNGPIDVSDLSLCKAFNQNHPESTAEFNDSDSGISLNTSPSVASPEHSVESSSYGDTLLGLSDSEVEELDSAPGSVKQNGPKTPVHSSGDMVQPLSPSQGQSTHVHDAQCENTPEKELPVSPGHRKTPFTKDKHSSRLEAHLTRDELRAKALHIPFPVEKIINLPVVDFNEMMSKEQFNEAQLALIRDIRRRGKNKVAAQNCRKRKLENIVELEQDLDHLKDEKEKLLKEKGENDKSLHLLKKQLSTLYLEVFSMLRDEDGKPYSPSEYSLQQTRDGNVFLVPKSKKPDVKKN
Signal transducer and activator of transcription 3 (Homo sapiens), sequence (P40763 whole entry, looked up): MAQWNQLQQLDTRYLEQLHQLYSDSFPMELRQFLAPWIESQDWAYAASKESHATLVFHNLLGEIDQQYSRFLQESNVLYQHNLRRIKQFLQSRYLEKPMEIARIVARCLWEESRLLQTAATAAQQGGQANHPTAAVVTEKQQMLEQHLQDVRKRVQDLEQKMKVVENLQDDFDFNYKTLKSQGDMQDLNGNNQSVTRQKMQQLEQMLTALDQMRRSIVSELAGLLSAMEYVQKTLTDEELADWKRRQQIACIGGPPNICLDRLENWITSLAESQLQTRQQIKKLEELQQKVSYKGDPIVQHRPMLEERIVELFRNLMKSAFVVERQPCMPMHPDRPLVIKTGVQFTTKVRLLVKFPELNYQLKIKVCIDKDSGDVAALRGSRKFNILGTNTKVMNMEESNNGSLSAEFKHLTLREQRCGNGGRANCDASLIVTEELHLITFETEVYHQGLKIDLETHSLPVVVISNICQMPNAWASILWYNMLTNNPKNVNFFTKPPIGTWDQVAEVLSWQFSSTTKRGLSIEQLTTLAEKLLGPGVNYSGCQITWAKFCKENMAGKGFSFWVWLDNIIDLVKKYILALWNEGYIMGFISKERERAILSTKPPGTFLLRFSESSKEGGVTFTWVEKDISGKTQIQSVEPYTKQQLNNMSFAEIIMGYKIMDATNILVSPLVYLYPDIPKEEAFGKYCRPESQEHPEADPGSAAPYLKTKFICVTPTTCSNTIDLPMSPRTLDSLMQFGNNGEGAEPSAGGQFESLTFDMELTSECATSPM

For orientation: AC50 means the midpoint of the concentration-response curve, whichever way the signal moves. `Cc1cc(F)ccc1-c1cc(N2CC[C@@H](O)[C@H]2CO)ncc1N(C)C(=O)C(C)(C)c1cc(C(F)(F)F)cc(C(F)(F)F)c1`: the AC50 is 79.8 µM (active) in assay [1]; 11.5 µM (active) in assay [2]; 75.1 µM (active) in [3]; 12.9 µM (active) in assay [5]; 23.6 µM (active) in assay [6]; 19.3 µM (active) in [7]. Besides, the outcome in [4] was “inactive”; in the assay with TIMP1, TIMP1 (gene 7076) it was “inactive”; in [8], “inactive”.

As for `c1ccc(C[n+]2cccc3ccccc32)cc1`, the outcome is “inactive” in [1]; “inactive” in assay [3]; “inactive” in assay [7]; “inactive” in the assay with TIMP1, TIMP1 (gene 7076). Moreover, the concentration at half-maximal activity (AC50) in [2] was 13.6 µM (active); in assay [4], 20.5 µM (active); in assay [5] it was 31.1 µM (active); in assay [6], 63 µM (active); in assay [8] it was 27.3 µM (active).

As for `c1ccc2ccccc2c1`, the compound was classed as inactive in [1], in assay [2], in assay [3], in assay [4], in [5] and in [6]. Besides, the outcome in [7] was “inactive”; in the assay with TIMP1, TIMP1 (gene 7076), “inactive”; in assay [8] it was “inactive”.

For `CN(C)C(=O)C1(N2CCCCC2)CCN(CC[C@@]2(c3ccc(Cl)c(Cl)c3)CN(C(=O)c3ccccc3)CCO2)CC1`, the outcome in assay [1] and in assay [6] was inactive. In addition, the half-maximal activity concentration (AC50) in [2] is 47.2 µM (active); in [3], 22.5 µM (active); in assay [4] it was 47.2 µM (active); in assay [5] it was 23.1 µM (active); in assay [7], 47.2 µM (active); with TIMP1, TIMP1 (gene 7076), 17.4 µM (active). Besides, the AC50 in [8] is 27.5 µM (active).

Consider `Cc1ccc(C(C)C)cc1`, for which the result in assay [1], in assay [2], in assay [3], in assay [4], in assay [5] and in assay [6] was inactive. Also, the outcome is “inactive” in assay [7]; “inactive” with TIMP1, TIMP1 (gene 7076); “inactive” in [8].

With `O=C(O)c1ccccc1C(=O)OCc1ccccc1`, the outcome in [1], in [2], in [3], in [4], in [5] and in assay [6] was inactive. The outcome in assay [7] is “inactive”; in the assay with TIMP1, TIMP1 (gene 7076), “inactive”; in assay [8] it was “inactive”.

Regarding `CCN(Cc1cccnc1)C(=O)c1cccc(Cl)c1[C@]1(C)C(=O)N(Cc2ccc(OC)cc2OC)c2ccc(Cl)cc21`, the outcome in assay [1] is “inactive”; in assay [3] it was “inactive”; in [4], “inactive”; in the assay with TIMP1, TIMP1 (gene 7076), “inactive”; in assay [8] it was “inactive”. Moreover, the concentration at half-maximal activity (AC50) in [2] was 16 µM (active); in assay [5], 22.2 µM (active); in assay [6], 13.6 µM (active); in assay [7] it was 14.5 µM (active).

With `O=C1c2ccccc2C(=O)N1CCc1noc(-c2ccc(CN3CCCCCC3)s2)n1`, the call in assay [1], in [2], in [3], in assay [4], in [5] and in assay [6] was inactive. The outcome is “inactive” in [7]; “inactive” in the assay with TIMP1, TIMP1 (gene 7076); “inactive” in assay [8].

As for `Clc1ccccc1C(c1ccccc1)(c1ccccc1)n1ccnc1`, the outcome in assay [1] was “inactive”; in assay [4], “inactive”; with TIMP1, TIMP1 (gene 7076), “inactive”; in assay [8] it was “inactive”. The AC50 in assay [2] was 14.5 µM (active); in [3] it was 90.5 µM (active); in assay [5], 23.7 µM (active); in assay [6] it was 23.2 µM (active); in assay [7], 91.9 µM (active).

For `CCCC(=O)OCCC(C)C`, the compound was classed as inactive in assay [1], in assay [2], in assay [3], in [4], in assay [5] and in assay [6]. Further, the outcome is “inactive” in assay [7]; “inactive” in the assay with TIMP1, TIMP1 (gene 7076); “inactive” in assay [8].

For the compound `Cc1cccc2ccccc12`, the outcome in [1], in assay [2], in assay [3], in [4], in assay [5] and in assay [6] was inactive. In addition, the outcome in assay [7] is “inactive”; in the assay with TIMP1, TIMP1 (gene 7076), “inactive”; in assay [8], “inactive”.

As to `C[C@]12CC[C@@H]3c4ccc(O)cc4CC[C@H]3[C@@H]1CC[C@H]2O`, the outcome in assay [1] is “inactive”; in [2], “inactive”; in assay [3], “inactive”; in assay [4], “inactive”; in assay [6], “inactive”; with TIMP1, TIMP1 (gene 7076), “inactive”. The compound was classed as inactive in assay [8]. Moreover, the AC50 in assay [5] was 77.5 µM (active); in assay [7], 50 µM (active).

With `COCC(C)OCC(C)OCC(C)O` (stereo not given), the call in [1], in assay [2], in [3], in assay [4], in assay [5] and in [6] was inactive. For the same compound, the outcome in [7] is “inactive”; with TIMP1, TIMP1 (gene 7076) it was “inactive”; in assay [8] it was “inactive”.

As for `NC(=O)c1nc(-c2cccc(-c3cc(F)ccc3OCC(F)(F)C(F)(F)F)c2)n[nH]1`, the AC50 in assay [1] is 78.2 µM (active); in assay [6], 91.2 µM (active); in the assay with TIMP1, TIMP1 (gene 7076) it was 83.2 µM (active). Moreover, the result in [2], in assay [3], in [4], in assay [5], in assay [7] and in assay [8] was inactive.

On to `CC[C@@H]1C[C@H](N(Cc2cc(C(F)(F)F)cc(C(F)(F)F)c2)C(C)=O)c2cc(C(F)(F)F)ccc2N1C(=O)OC(C)C`, for which the result in assay [1], in assay [2], in assay [3], in [4], in [5] and in [6] was inactive. For the same compound, the outcome in [7] was “inactive”; in the assay with TIMP1, TIMP1 (gene 7076), “inactive”; in assay [8], “inactive”.

Turning to `Clc1cc(Cl)c2c(c1)N=C1CCCCCN1C2`, the result in assay [1], in assay [2], in [3], in [4], in assay [5] and in [6] was inactive. Further, the outcome in assay [7] is “inactive”; in the assay with TIMP1, TIMP1 (gene 7076) it was “inactive”; in assay [8], “inactive”.

In the case of `CC(C)(O)c1ccc(CNC(=O)c2cccnc2Oc2ccc3nonc3c2)cc1`, the outcome in assay [1], in assay [2], in [3], in assay [4], in assay [5] and in assay [6] was inactive. For the same compound, the outcome was “inactive” in assay [7]; “inactive” with TIMP1, TIMP1 (gene 7076); “inactive” in assay [8].

Consider `O=c1c(-c2ccc(O)cc2)coc2cc(O)cc(O)c12`, for which the result in [1], in assay [2], in [3], in assay [4], in assay [5] and in [6] was inactive. In addition, the outcome in assay [7] was “inactive”; with TIMP1, TIMP1 (gene 7076) it was “inactive”; in [8], “inactive”.

Turning to `CC(C)(C)c1cc(/C=C2\SC(N)=NC2=O)cc(C(C)(C)C)c1O`, the AC50 is 15.8 µM (active) in [1]; 22.7 µM (active) in assay [2]; 24.9 µM (active) in assay [5]; 22.6 µM (active) in assay [6]; 4.43 µM (active) in [7]; 33.8 µM (active) with TIMP1, TIMP1 (gene 7076). Moreover, in assay [8], the concentration at half-maximal activity (AC50) was 15.8 µM (active). The call in assay [3] and in assay [4] was inactive.

Take `CN1C(=O)CC[C@H]1c1cccnc1`: the call in assay [1], in [2], in assay [3], in assay [4], in assay [5] and in [6] was inactive. The outcome in assay [7] was “inactive”; with TIMP1, TIMP1 (gene 7076), “inactive”; in assay [8], “inactive”.

The values are drawn from PubChem BioAssay (EPA / NIEHS).
